Source: PubChem BioAssay (EPA / NIEHS)
Results filed as inconclusive are left out. The source made the active and inactive calls. The calls were made as follows, unless noted: active = hit-call score of the fitted dose curve at least 0.9, where 1 is the maximum; inconclusive = response in the unintended direction; inactive = score below 0.9.

Columns and labels:
[1] = molecular target: Glucocorticoid receptor (Homo sapiens) (UniProt P04150); test: ATG_GR_TRANS: Attagene TRANS-FACTORIAL HepG2 Assay for human Glucocorticoid Receptor (GR) (AID 2282978); conditions: HepG2 Attagene TRANS GR reporter, mRNA transcription;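 also: activators score as hits since higher reporter transcript over DMSO is fitted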
Glucocorticoid receptor (Homo sapiens), sequence (P04150 whole entry, looked up, the tested form may be a part): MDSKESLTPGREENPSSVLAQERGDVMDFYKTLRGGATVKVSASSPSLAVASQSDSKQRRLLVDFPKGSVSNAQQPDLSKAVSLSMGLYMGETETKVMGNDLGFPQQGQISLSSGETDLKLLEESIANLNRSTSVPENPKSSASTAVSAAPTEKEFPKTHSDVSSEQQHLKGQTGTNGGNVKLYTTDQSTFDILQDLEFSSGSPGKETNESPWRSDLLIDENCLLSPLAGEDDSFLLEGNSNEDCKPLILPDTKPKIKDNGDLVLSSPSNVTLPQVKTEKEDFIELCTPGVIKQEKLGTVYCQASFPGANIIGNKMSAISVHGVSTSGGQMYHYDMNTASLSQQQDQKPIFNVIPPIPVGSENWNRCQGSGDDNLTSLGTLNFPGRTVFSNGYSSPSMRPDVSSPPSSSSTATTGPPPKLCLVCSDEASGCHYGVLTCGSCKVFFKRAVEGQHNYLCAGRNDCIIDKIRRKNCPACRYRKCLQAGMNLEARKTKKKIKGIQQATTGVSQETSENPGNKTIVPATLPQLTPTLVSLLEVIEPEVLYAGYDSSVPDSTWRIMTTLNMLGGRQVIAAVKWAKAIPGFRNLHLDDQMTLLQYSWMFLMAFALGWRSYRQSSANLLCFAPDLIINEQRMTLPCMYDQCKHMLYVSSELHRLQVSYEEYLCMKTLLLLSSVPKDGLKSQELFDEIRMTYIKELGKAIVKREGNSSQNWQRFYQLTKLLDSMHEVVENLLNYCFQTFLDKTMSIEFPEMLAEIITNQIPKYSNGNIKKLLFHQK
Procedure, shortened: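 HepG2 cells transiently transfected with multiplexed reporter units in which chimeric NR-GAL4 proteins drive GAL4-UAS reporters; 24 h compound exposure. Reporter mRNA measured by RT-PCR, 6-FAM labelling, HpaI digestion and capillary electrophoresis; gain-of-signal fitted versus DMSO.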

[2] = molecular target: Bile acid receptor (Homo sapiens) (UniProt Q96RI1); test: ATG_FXR_TRANS: Attagene TRANS-FACTORIAL HepG2 Assay for Farnesoid X Receptor (FXR) (AID 2282979); conditions: HepG2 Attagene TRANS FXR-GAL4 reporter transcription;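 also: hits raise reporter mRNA above DMSO so AC50 marks FXR activation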
Bile acid receptor (Homo sapiens), sequence (Q96RI1 whole entry, looked up, the tested form may be a part): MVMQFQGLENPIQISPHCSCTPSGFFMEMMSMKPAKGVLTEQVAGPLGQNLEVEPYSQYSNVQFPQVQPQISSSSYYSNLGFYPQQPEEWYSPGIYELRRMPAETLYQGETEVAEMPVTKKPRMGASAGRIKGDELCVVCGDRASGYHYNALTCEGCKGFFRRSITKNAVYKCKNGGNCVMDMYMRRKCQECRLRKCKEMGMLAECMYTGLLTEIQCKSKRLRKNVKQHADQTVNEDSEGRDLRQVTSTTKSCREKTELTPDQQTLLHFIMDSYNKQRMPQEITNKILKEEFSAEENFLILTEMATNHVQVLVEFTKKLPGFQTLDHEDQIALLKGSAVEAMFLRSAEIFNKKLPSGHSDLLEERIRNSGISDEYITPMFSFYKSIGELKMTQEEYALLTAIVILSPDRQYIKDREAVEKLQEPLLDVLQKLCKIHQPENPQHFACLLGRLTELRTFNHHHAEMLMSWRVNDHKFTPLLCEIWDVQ
Procedure, shortened: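 Read-out: fluorescent reporter transcripts quantified by capillary electrophoresis after RT-PCR of total RNA. Source cells were HepG2 transiently carrying chimeric NR-GAL4 plus GAL4-UAS reporter units, dosed 24 h. Activity fitted upward relative to DMSO baseline.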

[3] = molecular target: Oxysterols receptor LXR-alpha (Homo sapiens) (UniProt Q13133); test: ATG_LXRa_TRANS: Attagene TRANS-FACTORIAL HepG2 Assay for human Liver X Receptor alpha (LXRa) (AID 2282980); conditions: HepG2 Attagene TRANS reporter, LXRa transactivation
Oxysterols receptor LXR-alpha (Homo sapiens), sequence (Q13133 whole entry, looked up, the tested form may be a part): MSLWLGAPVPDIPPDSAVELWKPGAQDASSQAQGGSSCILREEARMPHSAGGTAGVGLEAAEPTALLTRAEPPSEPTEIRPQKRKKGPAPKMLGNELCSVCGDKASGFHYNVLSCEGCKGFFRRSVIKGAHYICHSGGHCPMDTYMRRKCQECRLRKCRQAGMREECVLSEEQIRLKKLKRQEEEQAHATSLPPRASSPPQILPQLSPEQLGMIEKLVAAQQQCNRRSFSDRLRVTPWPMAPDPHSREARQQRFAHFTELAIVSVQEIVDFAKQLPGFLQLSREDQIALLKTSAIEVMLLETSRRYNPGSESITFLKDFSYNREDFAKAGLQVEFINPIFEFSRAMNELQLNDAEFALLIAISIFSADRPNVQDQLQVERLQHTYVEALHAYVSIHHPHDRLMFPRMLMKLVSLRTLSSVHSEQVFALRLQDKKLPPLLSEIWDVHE
Procedure, shortened: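 Read-out: reporter transcript levels by RT-PCR plus capillary electrophoresis, fluorescence intensity. Transiently transfected HepG2, exogenous NR-GAL4 chimera, GAL4-UAS reporters; 24 h compound exposure. Activity = increase over DMSO negative control.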

[4] = molecular target: Oxysterols receptor LXR-beta (Homo sapiens) (UniProt P55055); test: ATG_LXRb_TRANS: Attagene TRANS-FACTORIAL HepG2 Assay for human Liver X Receptor beta (LXRb) (AID 2282981); conditions: HepG2 Attagene TRANS GAL4-LXRb reporter, mRNA
Oxysterols receptor LXR-beta (Homo sapiens), sequence (P55055 whole entry, looked up, the tested form may be a part): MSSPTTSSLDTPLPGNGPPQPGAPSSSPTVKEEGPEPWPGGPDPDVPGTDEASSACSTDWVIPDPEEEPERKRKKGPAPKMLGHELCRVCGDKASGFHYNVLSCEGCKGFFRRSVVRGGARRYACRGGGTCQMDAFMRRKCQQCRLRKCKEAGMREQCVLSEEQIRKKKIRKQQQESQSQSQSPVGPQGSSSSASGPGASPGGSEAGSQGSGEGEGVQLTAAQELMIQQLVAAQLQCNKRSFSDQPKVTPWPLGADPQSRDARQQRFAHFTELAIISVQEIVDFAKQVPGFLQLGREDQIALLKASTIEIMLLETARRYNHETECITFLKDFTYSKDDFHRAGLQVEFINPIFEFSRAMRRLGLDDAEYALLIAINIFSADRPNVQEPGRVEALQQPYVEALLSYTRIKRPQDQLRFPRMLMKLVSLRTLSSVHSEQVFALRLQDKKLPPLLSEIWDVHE
Procedure, shortened: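 After 24 h of chemical treatment, transfected HepG2 cells yield total RNA; reporter cDNA is PCR-amplified, FAM-labelled, HpaI-cut and run on capillary electrophoresis. Signal reflects chimeric LXRb-Gal4 activity on GAL4-UAS reporters.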

[5] = ATG_M_06_TRANS: Attagene TRANS-FACTORIAL HepG2 Assay for M06 Transcription Factor (Internal Marker) (AID 2282983); conditions: HepG2 Attagene TRANS M06 internal marker reporter
Procedure, shortened: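 Read-out: fluorescent reporter cDNA fragments resolved by capillary electrophoresis after RT-PCR and HpaI cut. Source cells were HepG2 carrying transfected multi-reporter GAL4 constructs, dosed 24 h. Increase over DMSO control analysed.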

[6] = ATG_M_32_TRANS: Attagene TRANS-FACTORIAL HepG2 Assay for M32 Transcription Factor (Internal Marker) (AID 2282984); conditions: HepG2 Attagene TRANS M32 internal marker reporter;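 also: transcript level of a background control reporter unit measured by RT-PCR and capillary electrophoresis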
Procedure, shortened: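 Cell-based TRANS-format assay in HepG2: exogenous chimeric GAL4 reporter units transiently expressed, compounds applied 24 h. Reporter mRNA detected by RT-PCR plus capillary electrophoresis; this readout is an internal background marker.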

[7] = molecular target: Nuclear receptor subfamily 4 group A member 2 (Homo sapiens) (UniProt P43354); test: ATG_NURR1_TRANS: Attagene TRANS-FACTORIAL HepG2 Assay for human Nuclear Receptor Related Protein 1 (NURR1) (AID 2282985); conditions: HepG2 Attagene TRANS reporter, mRNA readout
Nuclear receptor subfamily 4 group A member 2 (Homo sapiens), sequence (P43354 whole entry, looked up, the tested form may be a part): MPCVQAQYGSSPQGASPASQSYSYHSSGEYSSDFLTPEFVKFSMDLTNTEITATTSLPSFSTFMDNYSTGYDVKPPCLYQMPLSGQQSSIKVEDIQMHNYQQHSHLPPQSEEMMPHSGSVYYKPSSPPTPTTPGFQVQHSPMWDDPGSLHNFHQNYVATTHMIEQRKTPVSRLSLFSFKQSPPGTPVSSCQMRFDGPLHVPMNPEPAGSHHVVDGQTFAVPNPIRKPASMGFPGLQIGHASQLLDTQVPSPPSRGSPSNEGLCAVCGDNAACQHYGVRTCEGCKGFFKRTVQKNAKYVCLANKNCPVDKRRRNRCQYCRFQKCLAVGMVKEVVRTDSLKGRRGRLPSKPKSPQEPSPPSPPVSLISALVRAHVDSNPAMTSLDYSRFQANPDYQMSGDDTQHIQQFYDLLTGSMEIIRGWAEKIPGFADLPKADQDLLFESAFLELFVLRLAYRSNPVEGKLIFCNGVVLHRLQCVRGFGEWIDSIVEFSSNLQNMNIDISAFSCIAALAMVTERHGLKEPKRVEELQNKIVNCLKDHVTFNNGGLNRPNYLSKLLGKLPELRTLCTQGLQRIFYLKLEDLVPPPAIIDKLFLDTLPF
Procedure, shortened: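 Measures transcriptional activation by an exogenous NR-Gal4 chimera in transfected HepG2 liver cells. After 24 h, reporter RNA is reverse-transcribed, amplified and resolved by capillary electrophoresis; DMSO defines baseline.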

[8] = molecular target: Transcriptional activator Myb (Homo sapiens) (UniProt P10242); test: ATG_Myb_CIS: Attagene CIS-FACTORIAL HepG2 Assay for human Myeloblastosis (Myb) Proto-Oncogene Transcription Factor (AID 2282986; active = hit-call score of the fitted dose curve at least 0.9, where 1 is the maximum; inactive = score below 0.9); conditions: HepG2 Attagene CIS-FACTORIAL Myb reporter transcription; actives raise or lower the signal
Transcriptional activator Myb (Homo sapiens), sequence (P10242 whole entry, looked up): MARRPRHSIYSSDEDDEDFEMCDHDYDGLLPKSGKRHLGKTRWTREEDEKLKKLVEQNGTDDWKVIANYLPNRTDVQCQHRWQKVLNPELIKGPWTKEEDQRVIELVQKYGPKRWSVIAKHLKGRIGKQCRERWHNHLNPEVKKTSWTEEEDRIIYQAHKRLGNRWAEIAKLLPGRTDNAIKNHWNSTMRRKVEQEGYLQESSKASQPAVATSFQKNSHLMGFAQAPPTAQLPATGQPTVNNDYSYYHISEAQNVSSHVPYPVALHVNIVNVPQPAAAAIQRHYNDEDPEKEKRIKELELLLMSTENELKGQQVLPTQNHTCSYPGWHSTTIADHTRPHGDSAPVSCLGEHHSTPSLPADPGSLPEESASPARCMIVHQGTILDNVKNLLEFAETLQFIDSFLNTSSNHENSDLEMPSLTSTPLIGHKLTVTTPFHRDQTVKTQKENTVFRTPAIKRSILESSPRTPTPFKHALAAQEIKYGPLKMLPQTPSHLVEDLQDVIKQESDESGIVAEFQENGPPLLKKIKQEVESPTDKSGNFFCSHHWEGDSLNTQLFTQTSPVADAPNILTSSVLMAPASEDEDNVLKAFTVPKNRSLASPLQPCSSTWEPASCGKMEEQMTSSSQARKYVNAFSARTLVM
Procedure, shortened: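 HepG2 cells were transiently transfected with cis-regulated multiple reporter transcription units reflecting endogenous Myb activity, then exposed to compound for 24 hours. Reporter mRNA was measured by RT-PCR with capillary electrophoresis; bidirectional fitting versus DMSO baseline.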

[9] = molecular target: Hepatocyte nuclear factor 4-alpha (Homo sapiens) (UniProt P41235); test: ATG_HNF4a_TRANS: Attagene TRANS-FACTORIAL HepG2 Assay for human Hepatocyte Nuclear Factor 4 alpha (HNF4a) (AID 2282982); conditions: HepG2 HNF4a transactivation reporter, mRNA readout
Hepatocyte nuclear factor 4-alpha (Homo sapiens), sequence (P41235 whole entry, looked up): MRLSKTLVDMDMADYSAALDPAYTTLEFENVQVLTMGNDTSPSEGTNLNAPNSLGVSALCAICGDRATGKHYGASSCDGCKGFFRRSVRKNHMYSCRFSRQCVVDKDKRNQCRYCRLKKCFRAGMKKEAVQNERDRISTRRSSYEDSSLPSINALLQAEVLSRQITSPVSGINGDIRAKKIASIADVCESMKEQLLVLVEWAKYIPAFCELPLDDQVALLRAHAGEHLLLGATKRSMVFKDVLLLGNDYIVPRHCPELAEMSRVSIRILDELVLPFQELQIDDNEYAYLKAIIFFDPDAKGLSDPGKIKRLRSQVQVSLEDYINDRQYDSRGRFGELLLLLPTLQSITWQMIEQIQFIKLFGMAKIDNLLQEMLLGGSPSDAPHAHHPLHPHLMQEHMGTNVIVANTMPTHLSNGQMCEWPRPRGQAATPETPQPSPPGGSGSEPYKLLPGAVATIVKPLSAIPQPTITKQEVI
Procedure, shortened: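 Multiplexed reporter assay: transfected HepG2, 24 h exposure, total RNA → oligo(dT) RT → PCR → 6-FAM extension → HpaI digest → CE fluorescence. DMSO = negative control.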

Measured: AC50

OCC(F)(F)C(F)(F)C(F)(F)C(F)(F)C(F)(F)C(F)(F)CO
not listed: [9]
inactive: all other assays above

CCCCCCCCCCCCC[N+](C)(C)Cc1ccccc1
not listed: [7] | [9]
inactive: all other assays above

CCN(CC)c1ccc(C=O)c(O)c1
not listed: [4] | [9]
inactive: all other assays above

CCOC(OCC)OCC
not listed: [3]
inactive: all other assays above

NC(=O)C(F)(F)C(F)(F)C(F)(F)C(F)(F)C(F)(F)C(F)(F)C(F)(F)F
not listed: [4] | [9]
inactive: all other assays above

O=C(Cl)c1ccc(Cl)cc1Cl
not listed: [4]
inactive: all other assays above

CCC(Cc1c(I)cc(I)c(N)c1I)C(=O)O (centres undefined)
not listed: [6] | [7] | [9]
inactive: all other assays above

CCc1cccc(C)c1N(C(=O)C(=O)O)C(C)COC (centres undefined)
inactive: [1] | [2] | [3] | [6] | [8]

Cc1cc(O)c(C(C)(C)C)cc1C(C)(C)C
active: [3] 2.99 µM | [4] 4.8 µM | [7] 5.29 µM
not listed: [9]
inactive: all other assays above

NS(=O)(=O)C(F)(F)C(F)(F)C(F)(F)C(F)(F)C(F)(F)C(F)(F)F
not listed: [7]
inactive: all other assays above

CCN(CC)c1ccc(N=Nc2ccccc2)cc1
not listed: [5]
inactive: all other assays above

CCc1ccc(C)nc1
not listed: [4] | [7]
inactive: all other assays above

O=S(=O)(O)CCC(F)(F)C(F)(F)C(F)(F)C(F)(F)C(F)(F)C(F)(F)C(F)(F)C(F)(F)F
inactive: [1] | [3] | [6] | [7] | [8]
active: [2] 40 µM

CCOCN(C(=O)CS(=O)(=O)O)c1c(C)cccc1CC
inactive: all assays above

Cc1ccc(O)cn1
active: [3] 25.4 µM
not listed: [4] | [5]
inactive: all other assays above

CC(=O)C=O
inactive: [1] | [2] | [3] | [5] | [8]

CN(C)C(C)(C)CO
not listed: [6]
inactive: all other assays above

O=C(O)C(F)(F)C(F)(F)C(F)(F)OC(F)(C(F)(F)F)C(F)(F)F
not listed: [4] | [5] | [9]
inactive: all other assays above

FC(F)(F)C(F)(F)C(F)(F)C(F)(F)C(F)(F)C(F)(F)CC[Si](Cl)(Cl)Cl
not listed: [3] | [6] | [9]
inactive: all other assays above

CCCCCCCCCCCCCC[P+](CCCC)(CCCC)CCCC
not listed: [7] | [9]
inactive: all other assays above

CCN=c1cc2oc3cc(NCC)c(C)cc3c(-c3ccccc3C(=O)OCC)c-2cc1C
inactive: [1] | [2] | [5] | [6] | [8]

CCCCC(CC)COC(=O)c1ccc(N(C)C)cc1 (centres undefined)
not listed: [3] | [4]
inactive: all other assays above

CSc1ccc(Cl)cc1
inactive: [1] | [2] | [9] | [5] | [8]

CC(C)(C)c1cc(Cc2cc(C(C)(C)C)c(O)c(C(C)(C)C)c2)cc(C(C)(C)C)c1O
inactive: [1] | [2] | [6] | [7] | [8]

CCCCCCCCCc1ccc(OCCO)cc1
active: [8] 17.6 µM
inactive: [1] | [2] | [5]

CN(C(=O)C(F)(F)C(F)(F)C(F)(F)F)[Si](C)(C)C
not listed: [3] | [4] | [6]
inactive: all other assays above

OCC(O)CC(F)(F)C(F)(F)C(F)(F)C(F)(F)F (centres undefined)
inactive: [1] | [2] | [5] | [8]

OCCC(O)CO (centres undefined)
inactive: [1] | [2] | [8]

OCC1CCCO1 (centres undefined)
not listed: [2] | [7] | [9]
inactive: all other assays above

Cc1cc(=O)[nH]c(C(C)C)n1
not listed: [2]
inactive: all other assays above

O=c1cccc[nH]1
not listed: [2] | [3]
inactive: all other assays above

CC(=O)c1ccccc1N
inactive: [1] | [9] | [5] | [8]

CCCCCC/C=C/CCCCCCCC(=O)O
inactive: [1] | [2] | [5] | [6] | [8]
active: [7] 67.1 µM

CCC/C=C/CO
not listed: [3] | [4] | [5]
inactive: all other assays above

Cc1cnccn1
inactive: [1] | [3] | [9] | [6] | [8]

CCc1cc(Cc2cc(CC)c(N)c(CC)c2)cc(CC)c1N
not listed: [3] | [4]
inactive: all other assays above

OC(O)C(F)(F)C(F)(F)F
inactive: [1] | [2] | [5] | [7] | [8]

Brc1nc2ccccc2s1
not listed: [2] | [3] | [4]
inactive: all other assays above

CC(C)=CCCC(C)O (centres undefined)
inactive: [1] | [2] | [5] | [8]

OCCCc1cccnc1
not listed: [3] | [4]
inactive: all other assays above

C=CC(=O)OCCC(F)(F)C(F)(F)C(F)(F)C(F)(F)F
not listed: [3] | [4] | [9]
inactive: all other assays above

CCN=C1C=CC(=C(c2ccc(N(CC)CC)cc2)c2ccc(N(CC)CC)cc2)c2ccccc21
inactive: [1] | [2] | [9] | [8]

COC(=O)c1ccc(C=O)cc1
inactive: [1] | [2] | [4] | [6] | [8]

CCN(CC)c1ccc2c(c1)Oc1cc(N(CC)CC)ccc1C21OC(=O)c2ccccc21
inactive: [1] | [2] | [5] | [6] | [8]

Cc1cccc(C)n1
not listed: [2] | [4] | [7]
inactive: all other assays above

COc1ccccc1C=O
not listed: [3] | [5] | [9]
inactive: all other assays above

c1ccc(C[P+](c2ccccc2)(c2ccccc2)c2ccccc2)cc1
not listed: [3] | [5] | [9]
inactive: all other assays above

CCCCCCCCn1sc(Cl)c(Cl)c1=O
inactive: [1] | [4] | [5] | [6] | [7]
active: [8] 20.4 µM

Oc1ccc(C2(c3ccc(O)c(C4CCCCC4)c3)CCCCC2)cc1C1CCCCC1
inactive: [1] | [2] | [9] | [5] | [6]
active: [8] 51.3 µM

CCCC(=O)OCC(COC(=O)CCC)OC(=O)CCC
not listed: [3] | [4] | [6]
inactive: all other assays above

O=S(=O)(O)CCC(F)(F)C(F)(F)C(F)(F)C(F)(F)F
inactive: [1] | [4] | [5] | [8]

CC(=O)CCC(C)C
inactive: [1] | [4] | [8]

Cc1cc(C)c(O)c(C(C)(C)C)c1
not listed: [2] | [4] | [9]
inactive: all other assays above

CO[Si](CCCOCC1CO1)(OC)OC (centres undefined)
not listed: [2] | [3] | [5]
inactive: all other assays above

Nc1cc([N+](=O)[O-])cc(Cl)c1O
inactive: [1] | [5] | [6] | [8]

O=S(=O)(O)c1ccc(Cl)cc1
not listed: [2]
inactive: all other assays above

O=c1[nH]cccc1O
not listed: [2] | [9]
inactive: all other assays above

NC(O)(C(F)(F)F)C(F)(F)F
inactive: [9] | [5] | [7] | [8]

NCC(F)(F)C(F)(F)C(F)(F)C(F)(F)C(F)(F)C(F)(F)F
inactive: [2] | [5] | [6] | [8]

O=C(c1ccccc1)c1ccc(Cl)cc1
inactive: [2] | [5] | [6] | [7] | [8]

COC(F)(C(F)F)C(F)(F)F (centres undefined)
inactive: [1] | [5] | [7] | [8]

O=C1OC(=O)c2ccc3c4c(ccc1c24)C(=O)OC3=O
not listed: [1] | [4] | [7]
inactive: all other assays above

NC(=O)C(F)(F)C(F)(F)C(F)(F)C(F)F
inactive: [2] | [5] | [6] | [8]

O=C(O)C(F)(F)OC(F)(F)C(F)(F)OC(F)(F)C(F)(F)OC(F)(F)F
not listed: [1] | [4] | [9]
inactive: all other assays above

COCCC(=O)OC
inactive: [3] | [9] | [6] | [8]

O=C(Cl)C(F)(F)C(F)(F)C(F)(F)C(F)(F)C(F)(F)C(F)(F)C(F)(F)F
inactive: [2] | [3] | [4] | [5] | [8]
active: [7] 38.9 µM
